{"source": "PubChem BioAssay (Tox21)", "note": "Inconclusive results are not listed. A call without a number means that no potency is given here. Active and inactive are the calls of the source. Calls come from the whole dose curve.", "data": [{"target": "Peroxisome proliferator-activated receptor delta (Homo sapiens) (UniProt Q03181)", "sequence (Q03181 whole entry, looked up)": "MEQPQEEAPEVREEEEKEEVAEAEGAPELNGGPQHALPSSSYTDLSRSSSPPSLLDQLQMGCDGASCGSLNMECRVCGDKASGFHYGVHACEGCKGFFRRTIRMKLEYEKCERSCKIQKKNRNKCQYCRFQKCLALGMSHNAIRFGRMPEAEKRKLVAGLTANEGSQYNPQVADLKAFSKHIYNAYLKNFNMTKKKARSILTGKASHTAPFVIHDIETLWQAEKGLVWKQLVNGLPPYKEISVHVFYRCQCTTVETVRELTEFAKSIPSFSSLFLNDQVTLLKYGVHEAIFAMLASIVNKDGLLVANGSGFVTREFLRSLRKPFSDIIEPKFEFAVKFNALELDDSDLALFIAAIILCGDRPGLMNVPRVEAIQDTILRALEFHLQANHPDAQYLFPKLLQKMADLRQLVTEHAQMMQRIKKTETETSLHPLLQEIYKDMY", "test": "qHTS assay to identify small molecule agonists of the peroxisome proliferator-activated receptor delta (PPARd) signaling pathway (AID 743212)", "settings": "HEK293H PPARd-UAS-bla, beta-lactamase FRET ratio, 17 h; series mostly up to 62.6 µM", "from_the_text": "U.S. Tox21 Program National Center for Advancing Translational Sciences [NCATS] NIH Chemical Genomics Center [NCGC] U.S. Environmental Protection Agency [EPA] National Institutes of Environmental Health Sciences [NIEHS] National Toxicology Program [NTP] U.S. Food and Drug Administration [FDA] Tox21 Assay Overview: The peroxisome proliferator-activated receptors (PPARs) are lipid-activated transcription factors of the nuclear receptor superfamily with three distinct subtypes namely PPAR alpha, PPAR delta (PPARd) and PPAR gamma. All these subtypes heterodimerizes with Retinoid X receptor (RXR) and have different physiological functions. […] To identify the compounds that activate PPAR-delta signaling, GeneBLAzer PPAR delta UAS-bla HEK293H cell line (Invitrogen, Carlsbad, CA, USA) containing a beta-lactamase reporter gene under the control of an Upstream Activator Sequence (UAS) was used to screen the Tox21 compound library.\nTox21 Assay Protocol Summary: PPARd-bla cells were dispensed at 3000 cells/6uL/well in 1536-well black wall/clear bottom plates using a Multidrop Combi (Thermo Fisher Scientific, Waltham, MA) dispenser. After the assay plates were incubated at 37 C and 5% CO2 for 5 h, 23 nL of compounds dissolved in DMSO, positive controls or DMSO only was transferred to the assay plate by a Pintool station (Kalypsys, San Diego, CA). The assay plates were incubated at 37C for 17 h. After 1 uL of LiveBLAzerTM B/G FRET substrate was added using a Bioraptr Flying Reagent Dispenser (FRD) workstation (Beckman Coulter, Indianapolis, IN, USA), the plates were incubated at room temperature for 2 h, and fluorescence intensity was measured by an Envision plate reader (PerkinElmer, Shelton, CT).", "values": [{"smiles": "Nc1ccc(S(=O)(=O)Nc2ccccc2)cc1", "Potency": "inactive"}, {"smiles": "NC(N)=NCCC[C@H](N)C(=O)O", "activation": "0.522% [at 5.95 µM] (inactive)"}, {"smiles": "C=C1[C@H]2CC[C@@H]3[C@H]2C(C)(C)CCC[C@]13C", "Potency": "inactive"}, {"smiles": "CC(C)Cc1ccc(C(C)C(=O)OCc2ccccn2)cc1", "note": "(stereo not given)", "Potency": "inactive"}, {"smiles": "O=C(NCC1CN(c2ccc(N3CCOCC3=O)cc2)C(=O)O1)c1ccc(Cl)s1", "note": "(stereo not given)", "Potency": "inactive"}, {"smiles": "CO[C@@H]1[C@H](OC(=O)/C=C/C=C/C=C/C=C/C(=O)O)CC[C@]2(CO2)[C@H]1[C@@]1(C)O[C@@H]1CC=C(C)C", "Potency": "inactive"}, {"smiles": "ClCCOCCOCCCl", "Potency": "inactive"}, {"smiles": "CCCCCCCC/C=C\\CCCCCCCC(=O)OCC", "Potency": "inactive"}, {"smiles": "COC(C)OC", "Potency": "inactive"}, {"smiles": "CCCCCCCCCCCC(=O)OC[C@@H](O)[C@H]1OC[C@H](OCCO)[C@H]1OCCO", "Potency": "inactive"}, {"smiles": "O=C(O)c1nc(Cl)c(Cl)c(Cl)c1Cl", "Potency": "inactive"}, {"smiles": "C#CCN(C)CCCOc1ccc(Cl)cc1Cl", "Potency": "inactive"}, {"smiles": "CCCOC(C(=O)OC1CCN(C)CC1)(c1ccccc1)c1ccccc1", "Potency": "inactive"}, {"smiles": "CC(C)Nc1ccc(NC(C)C)c2c1C(=O)c1ccccc1C2=O", "Potency": "inactive"}, {"smiles": "CCCC(=O)Nc1ccc(O)c(C(C)=O)c1", "Potency": "inactive"}, {"smiles": "O=C(O)c1ccc(-n2nc(-c3ccccc3O)nc2-c2ccccc2O)cc1", "Potency": "inactive"}, {"smiles": "C=C(C)C(=O)OCCO", "Potency": "inactive"}, {"smiles": "CC(=O)c1cccc([N+](=O)[O-])c1", "Potency": "inactive"}, {"smiles": "OC(C#CCN1CCCC1)(c1ccccc1)c1ccccc1", "Potency": "inactive"}, {"smiles": "C/C=C/C=C/CO", "Potency": "inactive"}, {"smiles": "CC1CCC(=O)C1=O", "note": "(stereo not given)", "Potency": "inactive"}, {"smiles": "Cc1cc(C(=O)O)ccc1[N+](=O)[O-]", "Potency": "inactive"}, {"smiles": "C/C=C(/C(=C/C)c1ccc(OC(C)=O)cc1)c1ccc(OC(C)=O)cc1", "Potency": "inactive"}, {"smiles": "CCCCCCCCO[C@@H]1O[C@H](CO)[C@@H](O)[C@H](O)[C@H]1O", "Potency": "inactive"}, {"smiles": "COc1cc2c(cc1OC)C(C(C(=O)N(CCc1ccc(OC)c(OC)c1OC)CCc1ccc(OC)c(OC)c1OC)c1ccccc1)=NCC2", "note": "(stereo not given)", "Potency": "inactive"}, {"smiles": "CCC(Cl)CCC(Cl)C(Cl)CC(Cl)C(Cl)C(Cl)CCl", "note": "(stereo not given)", "Potency": "inactive"}, {"smiles": "COC(C)(C)CCO", "Potency": "inactive"}, {"smiles": "Nc1ccc([N+](=O)[O-])c(C(F)(F)F)c1", "Potency": "inactive"}, {"smiles": "c1cc(CCCc2ccncc2)ccn1", "Potency": "inactive"}, {"smiles": "CC(C)(C)OCC1CO1", "note": "(stereo not given)", "Potency": "inactive"}, {"smiles": "CCO[Si](CCCCl)(OCC)OCC", "Potency": "inactive"}, {"smiles": "CN1Cc2cc(C(=O)N3CCC(C4CCNCC4)CC3)ccc2NC(CC(=O)O)C1=O", "note": "(stereo not given)", "Potency": "inactive"}, {"smiles": "Cc1[nH]c(C)c(Cl)c(=O)c1Cl", "Potency": "inactive"}, {"smiles": "CCCCCCCCCCO[C@@H]1O[C@H](CO)[C@@H](O)[C@H](O)[C@H]1O", "Potency": "inactive"}, {"smiles": "Cc1ccc(N=Nc2c(O)c(C(=O)O)cc3ccccc23)c(S(=O)(=O)O)c1", "Potency": "inactive"}, {"smiles": "CC(C)(O)c1ccc(CNC(=O)c2cccnc2Oc2ccc(F)cc2)cc1", "Potency": "inactive"}, {"smiles": "CCN(CC)CCNC(=O)c1cc(Br)c(N)cc1OC", "Potency": "inactive"}, {"smiles": "COc1cccc(N(C)C(=S)Oc2ccc3c(c2)CCCC3)n1", "Potency": "inactive"}, {"smiles": "COc1ccnc(CS(=O)c2nc3ccc(OC(F)F)cc3[nH]2)c1OC", "note": "(stereo not given)", "Potency": "inactive"}, {"smiles": "CN(C)CCN(Cc1ccc(Cl)cc1)c1ccccn1", "Potency": "inactive"}]}]}
